“And” between values parts separate entries of the source, which are not always exact repeats. Identical values can stand only once. Results filed as inconclusive are left out. Where a call stands in place of a potency, no number is given. Some structures have more than one record in an assay (separate samples or runs), and their calls can disagree. The source made the active and inactive calls. Calls come from the whole dose curve; as a rule, active = well fitted cell-killing curve with a large enough effect in the repeat runs (not every such curve was filed as active); inconclusive = weak or mixed curves, or effect the other way; inactive = no such curve, though single readings can be large or run the other way.
Potency is the fitted concentration of half-maximal effect.

This assay is described as follows: qHTS assay to identify small molecule antagonists of the farnesoid-X-receptor (FXR) signaling pathway - cell viability counter screen (AID 743221). Note: nearly all actives have a fitted effect of over 50% in size. The conditions noted are these: FXR-bla HEK293T viability, CellTiter-Glo luminescence, 16 h; series mostly up to 62.6 µM. The source says: National Center for Advancing Translational Sciences [NCATS]
NIH Chemical Genomics Center [NCGC]
U.S. Environmental Protection Agency [EPA]
National Institutes of Environmental Health Sciences [NIEHS]
National Toxicology Program [NTP]
U.S. Food and Drug Administration [FDA]
The farnesoid-X-receptor (FXR), a nuclear hormone receptor, is highly expressed in liver, intestine, kidney and adrenal cortex. Natural ligands of FXR are the bile acids (Cholic acid, Chenodeoxy cholic acid etc). FXR is an important regulator of diverse metabolic pathways, including the bile acid homeostasis, lipid and glucose metabolisms. FXR regulates the expression of target genes by binding either as a monomer or as a heterodimer with the retinoid X receptor (RXR). Numerous studies have reported that FXR exerts protective function during cholestasis, diabetes, liver regeneration, and cancer. To identify compounds that inhibit FXR signaling, GeneBLAzer FXR-UAS-bla HEK 293T cell line (Invitrogen, Carlsbad, CA) containing a beta-lactamase reporter gene under the control of a UAS response element was used to screen the Tox21 10K compound library. The cytotoxicity of the Tox21 compound library against the FXR-bla cell line was tested in parallel by measuring the cell viability using CellTiter-Glo assay in the same wells.
Tox21 Assay Protocol Summary:
FXR-bla cells were dispensed at 5000 cells/5uL/well in 1536-well black wall/clear bottom plates using a Multidrop Combi (Thermo Fisher Scientific, Waltham, MA) dispenser. After the assay plates were incubated at 37 C and 5% CO2 for 5 h, 23 nL of compounds dissolved in DMSO, positive controls or DMSO only was transferred to the assay plate by a Pintool station (Kalypsys, San Diego, CA), followed by addition of 1 uL Chenodeoxycholic acid (50 uM, final concentration in the wells). The assay plates were incubated at 37C for 16 h. After 1 uL of LiveBLAzerTM B/G FRET substrate was added using a Bioraptr Flying Reagent Dispenser (FRD) workstation (Beckman Coulter, Indianapolis, IN), the plates were incubated at room temperature for 2 h, and fluorescence intensity was measured by an Envision plate reader (PerkinElmer, Shelton, CT). For cell viability readout that measures cytotoxicity, 4uL/well of CellTiter-Glo reagent was added into the assay plates using a Bioraptr FRD. After 30 min incubation at room temperature, the luminescence intensity in the plates was measured using a ViewLux plate reader (PerkinElmer).
As to `NCC(CC(=O)O)c1ccc(Cl)cc1` (stereo not given), the activity change, negative = cytotoxicity was 3.53% [at 0.55 µM] (inactive).
Regarding `O=C(O)COc1ccc(Cl)cc1`, the Potency result is “inactive”.
Same read-out and setting: under `CCOP(=S)(OCC)Oc1cc(Cl)c(Br)cc1Cl` stands “inactive”; under `CN1C(=O)C(O)N=C(c2ccccc2)c2cc(Cl)ccc21` (stereo not given), “inactive”.
On the same count and under the same terms, under `COC(N)=O` stands “inactive”; under `CCCC(=O)Cl`, “inactive”; under `C=CCOC(C)=O`, “inactive”.
Still for that read-out and setting: under `COC1=CC(=O)O[C@@H](CCc2ccccc2)C1` stands “inactive”.
`COC(=O)C(Br)CBr` (stereo not given): the Potency entry is “inactive”.
On the same count and under the same terms, under `O=C(O)C(F)(F)C(F)(F)C(F)(F)C(F)(F)C(F)(F)C(F)(F)C(F)(F)C(F)(F)C(F)(F)F` stands “inactive”; under `COC(C)(C)CCC[C@H](C)C/C=C/C(C)=C/C(=O)OC(C)C`, “inactive”.
Same read-out and setting: under `CO/N=C(/C(=O)OC)c1ccccc1COc1ccccc1C` stands “inactive”.
Same read-out and setting: for `C=C(C#N)CCC#N` the value was “inactive”; for `CC(=O)C(C)(C)C`, “inactive”.
As to `Nc1nc(=S)[nH][nH]1`, the Potency result was “inactive”.
Same read-out and setting: under `CN(N=O)c1ccc([N+](=O)[O-])cc1` stands “inactive”; under `CCOc1nc(F)cc2nc(S(=O)(=O)Nc3c(Cl)cccc3Cl)nn12`, “inactive”.
On the same count and under the same terms, for `CCC(Br)(CC)C(=O)NC(N)=O` the value was “inactive”; for `CC1(C)CCC(Cc2ccc(Cl)cc2)C1(O)Cn1cncn1` (stereo not given), “inactive”.
Take `CCCCN=C=O`: the Potency entry is “inactive”.
Still for that read-out and setting: for `CNC(C)Cc1ccccc1OC` (stereo not given) the value was “inactive”; for `O=C(CCl)c1ccc(Cl)cc1Cl`, “inactive and 29.8 µM (active)”.
On the same count and under the same terms, under `C=CCN1CC[C@]23c4c5ccc(O)c4O[C@H]2C(=O)CC[C@@]3(O)[C@H]1C5` stands “inactive”; under `CCOP(=O)(OCC)O/C(=C/Cl)c1ccc(Cl)cc1Cl`, “inactive”; under `O=[N+]([O-])C(Br)(CO)CO`, “inactive”.
The same measure, in the same setting: under `Oc1ccc(Cl)c(Cl)c1Cl` stands “inactive”; under `C=CC(C)=O`, “inactive”.
Regarding `Brc1ccc(Oc2ccccc2)cc1`, the Potency result is “inactive”.
For `CC(C)(CCl)C(=O)Cl`, the Potency result was “inactive”.
`ClP(Cl)(Cl)(Cl)Cl`: the Potency entry was “inactive”.
Same read-out and setting: for `CC(C)N(C(=O)COc1nnc(C(F)(F)F)s1)c1ccc(F)cc1` the value was “inactive”; for `C[N+](C)(C)CCCl`, “inactive”; for `COCC(C)N(C(=O)CCl)c1c(C)csc1C` (stereo not given), “inactive”.
As for `CCOS(C)(=O)=O`, the Potency result was “inactive”.
On the same count and under the same terms, for `O=[N+]([O-])c1ccccc1CCl` the value was “inactive”; for `CCOP(=S)(OCC)Oc1nc(Cl)c(Cl)cc1Cl`, “inactive”; for `O=C1C(Cl)C(CCl)CN1c1cccc(C(F)(F)F)c1` (stereo not given), “inactive”.
On the same count and under the same terms, for `CCOC(=O)CBr` the value was “inactive”; for `O=S1OC[C@@H]2[C@H](CO1)[C@]1(Cl)C(Cl)=C(Cl)[C@@]2(Cl)C1(Cl)Cl` (stereo not given in full), “inactive”.
Same read-out and setting: for `N#CCC#N` the value was “inactive”.
